# Results filed as inconclusive are left out. Values without a mark were called inactive. Active and inactive are the calls of the source. The call rests on the fitted dose curve; in most records, active means well fitted curve in the direction sought with a large enough effect; inconclusive means small, poorly fitted or top-dose-only effect, or another doubt; inactive means no such curve, though single readings can be large; an effect the other way counts as inactive or inconclusive.
# How the values were obtained:
# [1] = Drug repurposing screens with cells derived from glioblastoma tumor samples (AID 1345199); settings: GBM patient neurospheres viability, ATP luminescence, 48 h; further: nearly all actives have a fitted effect of over 40% in size; further: potency means the concentration at half of the fitted maximal effect
# Summary of the method: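 Four patient lines of CD133+ GBM neurospheres were screened at several concentrations; hits were retested in those lines plus three slower-growing GBM lines, using 48-hour treatment and ATP-based viability.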
# [2] = qHTS assay to identify inhibitors of the type 1 interferon - major histocompatibility complex class I in skeletal muscle: Counter screen cell viability and HiBit confirmation (AID 1347412); settings: iHSKM muscle cells + IFN-b, HiBiT or CellTiter-Glo, 24 h; for Potency: HiBiT; for activity change, negative = inhibition: Viability, at 45.9 µM (top of the series); further: potency means the concentration at half of the fitted maximal effect; on all read-outs here: nearly all actives have a fitted effect of over 60% in size
# Summary of the method: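 After 24 h with human IFN-beta (4 ng/ml) and compound titrations (top 46 uM final, 1:3, 12 points), HLA-B HiBit myoblasts were lysed for either Nano-Glo HiBiT luminescence or CellTiter Glo viability on paired plates.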
# JEG-3 = test: Primary qHTS to identify gynecologic anti-cancer compounds using libraries of approved drugs and bioactive compounds (AID 1345084); settings: Gynecologic cancer cell panel viability, ATPlite luminescence, 48 h; series mostly up to 57.5 µM; further: nearly all actives have a fitted effect of over 55% in size
# Summary of the method: (§1)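 48 h compound exposure at 37 C, 5% CO2; five-point qHTS. ATPlite luminescence readout of cell ATP.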
# OV90 = test: as above; settings: Gynecologic cancer cell panel viability, ATPlite luminescence, 48 h; series mostly up to 57.5 µM
# Summary of the method: as §1
# [3] = at 45.9 µM (top of the series), tumour line B
# [4] = at 45.9 µM (top of the series), tumour line D
# [5] = at 46 µM (top of the series), tumour line A
# [6] = at 46.1 µM (top of the series), tumour line C
# On the % scale 0 is the no-effect control and ±100 the full control effect.
smiles,measurement,setting,value
O=C(O)c1nc(=O)[nH]c(=O)[nH]1,"activity, negative = cell killing",[1]; [3],0.794%
same,"activity, negative = cell killing",[1]; [4],6.49%
same,"activity, negative = cell killing",[1]; [5],-9.41%
same,"activity, negative = cell killing",[1]; [6],-6.32%
Cc1cccc(Nc2nc(N[C@@H]3CCCC[C@H]3N)ncc2C(N)=O)c1,Potency,[2],15.7 µM (active)
O=C1CN2Cc3c(ccc(Cl)c3Cl)N=C2N1,"activity change, negative = inhibition",[2],-3.92%
COc1ccc2nc3cc(Cl)ccc3c(Nc3cc(CN4CCCC4)c(O)c(CN4CCCC4)c3)c2n1,"activity change, negative = inhibition",[2],-8.41%
Cc1cc2c(cc1C1(c3ccc(C(=O)O)cn3)CC1)C(C)(C)CCC2(C)C,Potency,JEG-3,inactive
same,Potency,OV90,inactive
CCC[C@H](N[C@@H](C)C(=O)N1[C@@H]2CCCC[C@H]2C[C@H]1C(=O)O)C(=O)OCC,"activity, negative = cell killing",[1]; [3],-14%
same,"activity, negative = cell killing",[1]; [4],-19.1%
same,"activity, negative = cell killing",[1]; [5],-33%
same,"activity, negative = cell killing",[1]; [6],-16.9%
CCc1cc(-c2n[nH]c(C)c2-c2ccc3c(c2)OCCO3)c(O)cc1O,"activity change, negative = inhibition",[2],-3.79%
CCCCCCCCCCCCCCCC(=O)O[C@H]1[C@@H](O)[C@@H](O)[C@@H]([C@H](NC(=O)[C@@H]2C[C@@H](CCC)CN2C)[C@H](C)Cl)O[C@@H]1SC,"activity, negative = cell killing",[1]; [3],-20%
same,"activity, negative = cell killing",[1]; [4],-15.1%
same,"activity, negative = cell killing",[1]; [6],10.8%
same,Potency,[1]; tumour line A,17.8 µM (active)
O=C(Nc1cccc(Cl)c1)Nc1ncc(CCNc2ncnc3ccsc23)s1,"activity change, negative = inhibition",[2],8.48%
CCC(=O)OCC(=O)[C@@]1(OC(=O)CC)[C@@H](C)C[C@@H]2[C@H]3CCC4=CC(=O)C=C[C@]4(C)[C@@]3(F)[C@@H](O)C[C@@]21C,"activity, negative = cell killing",[1]; [3],-4.93%
same,"activity, negative = cell killing",[1]; [6],2.82%
same,Potency,[1]; tumour line A,11.2 µM (active)
COc1c(C)cnc(Cn2cnc3c(Cl)nc(N)nc32)c1C,Potency,[2],0.222 µM (active)
CC(C)CN(C[C@@H](O)[C@H](Cc1ccccc1)NC(=O)O[C@H]1CO[C@H]2OCC[C@H]21)S(=O)(=O)c1ccc(N)cc1,"activity, negative = cell killing",[1]; [3],-11.9%
same,"activity, negative = cell killing",[1]; [4],-22.5%
same,"activity, negative = cell killing",[1]; [6],-17%
same,Potency,[1]; tumour line A,17.8 µM (active)
